Experimental findings from PubChem BioAssay are described below.

The structures appear in SMILES notation. Calls of active or inactive are those of the source. Unless noted, no rule for the calls is given here.

For experiment [1], the system named is Wnt5a (protein binding on small-molecule microarray). Put plainly: small molecules binding Wnt5a protein – biophysical, small-molecule microarray, 635/667 nm fluorescence, primary screen (AID 1142).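 Also: fluorescence read at 667 nm with signal to noise per printed feature.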 Particulars: 635 nm fluorescence, higher = more signal.
The nature of experiment [2]: ATP-based viability of Huh7 replicon cells – cell-based, CellTiter-Glo luminescence, basal, 48 h, cytotoxicity control for HCV replication inhibitor project, primary screen (AID 1143).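 Also: Huh7 hepatoma cells carrying a hepatitis C replication reporter with no stimulus; test concentration not given here.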 Conditions: higher = more signal, called active from +8 up or from −8 down.
Experiment [3] in a line: Pseudomonas biofilm growth suppression – PAO1 strain, BacTiter-Glo luminescence, LB-PBS, primary screen (AID 1144). Conditions: P. aeruginosa PAO1 biofilm, 12 h, higher = more signal.
Experiment [4] in a line: basal CRE-LacZ reporter activity in PC12 – cell-based, unstimulated, primary screen (AID 1145). Conditions: no forskolin, luminescence, 4.5 h, higher = more signal, called active from +8 up or from −8 down.
Experiment [5] is described as follows: forskolin-driven CRE-LacZ activity in PC12 – cell-based, CRE-LacZ reporter, forskolin-stimulated, primary screen (AID 1146).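 Also: PC12 cells with 6xCRE LacZ reporter stimulated by forskolin 10 µM; beta-galactosidase reporter signal reflecting CREB driven transcription.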 Conditions: luminescence, 4.5 h, higher = more signal, called active from +8 up or from −8 down.
Experiment [6] addresses Streptavidin (Streptomyces avidinii) (UniProt P22629). Put plainly: compounds binding control protein streptavidin – biophysical, small-molecule microarray, 635/667 nm fluorescence, artefact control for SMM compound annotation, primary screen (AID 1147).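 Also: signal reflects streptavidin binding to arrayed compounds as a control protein.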 Particulars: higher = more signal.
Experiment [7] can be described thus: probe aInhba binding on compound microarray – biochemical, small-molecule microarray, 635/667 nm fluorescence, primary screen (AID 1148).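 Also: score merges 667nm spot fluorescence with signal-to-noise for antibody binding to printed compounds.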 Conditions: higher = more signal.
Experiment [8] concerns the target Torsin-1A (Homo sapiens) (UniProt O14656). The experiment in a line: TOR1A wild-type binding on microarray – cell lysate, small-molecule microarray, lysate, 635/667 nm, primary screen (AID 1149). Conditions: COS7 hTOR1A-WT lysate, 635 nm fluorescence, higher = more signal.
Experiment [9] has the same target. Put plainly: torsin A mutant lysate binding on microarrays – cell lysate, small-molecule microarray, COS7 lysate, 635/667 nm fluorescence, primary screen (AID 1150).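 Also: score pools 667 nm emission and signal to noise measuring lysate protein binding.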 Conditions: COS7 hTOR1A mutant lysate, 635 nm fluorescence, higher = more signal.
Experiment [10] has as its system Sonic hedgehog protein (Shh). The experiment in a line: Sonic hedgehog microarray binding compounds – biochemical, small-molecule microarray, 635/667 nm fluorescence, primary screen (AID 1151).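 Also: Shh protein binding to compounds spotted on small-molecule microarray slides; score combines spot fluorescence intensity with signal-to-noise across triplicate slides.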 Particulars: 635 nm fluorescence, higher = more signal.
A short description of experiment [11]: optical density shifts of acrAB sulA E. coli – strain DRC41, OD650, 48 h, E. coli filamentation inducer project, primary screen (AID 1152).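 Also: E. coli MC1000 strain DRC41 lacking acrAB efflux pump and sulA.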 Conditions: higher = more signal, called active from +8 up or from −8 down.
Experiment [12] in a line: probe aLefty1 binding on compound microarray – biochemical, small-molecule microarray, 635/667 nm fluorescence, primary screen (AID 1153).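 Also: score merges spot fluorescence with signal-to-noise ratio from the scanned slide images.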 Particulars: higher = more signal.
Experiment [13] is described as follows: plasmodial surface anion channel blockers, osmotic lysis – cell-based, P. falciparum Indochina, OD700, 1 h, primary screen (AID 1154). Conditions: P. falciparum Indochina infected RBC osmotic lysis, higher = more signal, called active from +8 up or from −8 down.
Experiment [14] in a line: plasmodial surface anion channel blockers, osmotic lysis – cell-based, P. falciparum Indochina, OD700, 2 h, primary screen (AID 1155).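 Also: lysis reports solute entry through the parasite surface anion channel PSAC.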 Conditions: P. falciparum Indochina infected erythrocytes, higher = more signal, called active from +8 up or from −8 down.
Experiment [15] is described as follows: changes in parasitized red cell lysis, either direction – P. falciparum Indochina, OD700, 3 h, PSAC antagonist project, primary screen (AID 1156). Particulars: P. falciparum-infected erythrocytes, osmotic lysis, higher = more signal, called active from +8 up or from −8 down.
A short description of experiment [16]: plasmodial surface anion channel blockers, osmotic lysis – cell-based, P. falciparum Indochina, OD700, 18 h, primary screen (AID 1157). Conditions: P. falciparum Indochina infected erythrocytes, osmotic lysis OD700, 18 h; higher = more signal, called active from +8 up or from −8 down.
The nature of experiment [17]: S6 kinase pathway phospho-S6 level changes – cell-based, A549, cytoblot, luminescence, serum-stimulated, primary screen (AID 1158).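 Also: serum-stimulated A549 lung adenocarcinoma cells; signal is phosphorylated S6 detected by cytoblot immunostaining with HRP secondary.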 Particulars: 5 h, higher = more signal.
Experiment [18] concerns the target NADPH oxidase 2 (Homo sapiens) (UniProt P04839). The experiment in a line: compounds shifting NOX2 Amplex Red fluorescence – cell-based, HEK293-NOX2, PMA-stimulated, NOX inhibitor project, primary screen (AID 1159). Also: test concentration not given here. Conditions: 45 min, higher = more signal, called active from +8 up or from −8 down.
Experiment [19] concerns the target NADPH oxidase 4 (Homo sapiens) (UniProt Q9NPH5). Put plainly: compounds shifting NOX4 Amplex Red fluorescence – cell-based, HEK293-NOX4, tetracycline-induced, NOX inhibitor project, primary screen (AID 1160). Conditions: HEK293-NOX4, Amplex Red H2O2 fluorescence, 45 min; higher = more signal, called active from +8 up or from −8 down.
Experiment [20] deals with NADPH oxidase 5 (Homo sapiens) (UniProt Q96PH1). The experiment in a line: compounds shifting NOX5 Amplex Red fluorescence – cell-based, HEK293-NOX5, NOX inhibitor project, primary screen (AID 1161). Particulars: HEK293-NOX5, ionomycin, 45 min, higher = more signal.
Sequence of NADPH oxidase 5 (Homo sapiens) (Q96PH1 whole entry, looked up): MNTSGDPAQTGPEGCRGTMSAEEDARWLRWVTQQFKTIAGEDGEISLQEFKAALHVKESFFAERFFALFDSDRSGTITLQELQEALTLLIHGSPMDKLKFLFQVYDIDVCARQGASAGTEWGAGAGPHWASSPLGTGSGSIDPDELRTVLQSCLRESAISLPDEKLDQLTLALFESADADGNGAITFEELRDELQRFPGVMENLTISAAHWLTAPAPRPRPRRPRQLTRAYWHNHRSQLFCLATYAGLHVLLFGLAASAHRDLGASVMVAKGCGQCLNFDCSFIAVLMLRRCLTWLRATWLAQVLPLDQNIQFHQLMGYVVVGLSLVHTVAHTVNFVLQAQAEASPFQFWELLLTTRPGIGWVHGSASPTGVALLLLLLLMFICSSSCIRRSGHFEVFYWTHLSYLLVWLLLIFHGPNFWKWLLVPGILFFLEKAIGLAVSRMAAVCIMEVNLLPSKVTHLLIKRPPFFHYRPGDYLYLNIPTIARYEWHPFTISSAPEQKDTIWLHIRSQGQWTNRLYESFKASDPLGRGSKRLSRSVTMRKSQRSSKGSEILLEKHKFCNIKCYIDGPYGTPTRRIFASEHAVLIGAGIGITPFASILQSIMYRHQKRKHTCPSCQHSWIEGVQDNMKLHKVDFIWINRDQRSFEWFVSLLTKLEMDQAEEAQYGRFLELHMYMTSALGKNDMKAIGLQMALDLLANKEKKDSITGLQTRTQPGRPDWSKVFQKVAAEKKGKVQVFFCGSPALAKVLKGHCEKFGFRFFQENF

Sequence of NADPH oxidase 2 (Homo sapiens) (P04839 whole entry, looked up): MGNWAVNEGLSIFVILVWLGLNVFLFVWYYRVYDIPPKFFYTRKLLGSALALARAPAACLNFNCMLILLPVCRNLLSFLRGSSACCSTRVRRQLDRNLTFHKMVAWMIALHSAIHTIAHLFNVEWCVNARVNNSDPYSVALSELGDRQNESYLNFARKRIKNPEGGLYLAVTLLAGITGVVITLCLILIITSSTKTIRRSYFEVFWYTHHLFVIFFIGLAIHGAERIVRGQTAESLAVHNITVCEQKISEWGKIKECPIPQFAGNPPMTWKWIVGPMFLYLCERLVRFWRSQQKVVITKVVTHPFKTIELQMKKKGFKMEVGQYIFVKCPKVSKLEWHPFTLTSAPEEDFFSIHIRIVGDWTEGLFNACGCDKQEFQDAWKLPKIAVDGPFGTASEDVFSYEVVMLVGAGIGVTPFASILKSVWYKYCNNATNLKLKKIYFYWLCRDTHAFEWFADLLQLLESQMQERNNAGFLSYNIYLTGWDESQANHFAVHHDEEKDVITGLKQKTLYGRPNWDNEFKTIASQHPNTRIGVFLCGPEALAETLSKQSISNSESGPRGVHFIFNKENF
Sequence of NADPH oxidase 4 (Homo sapiens) (Q9NPH5 whole entry, looked up): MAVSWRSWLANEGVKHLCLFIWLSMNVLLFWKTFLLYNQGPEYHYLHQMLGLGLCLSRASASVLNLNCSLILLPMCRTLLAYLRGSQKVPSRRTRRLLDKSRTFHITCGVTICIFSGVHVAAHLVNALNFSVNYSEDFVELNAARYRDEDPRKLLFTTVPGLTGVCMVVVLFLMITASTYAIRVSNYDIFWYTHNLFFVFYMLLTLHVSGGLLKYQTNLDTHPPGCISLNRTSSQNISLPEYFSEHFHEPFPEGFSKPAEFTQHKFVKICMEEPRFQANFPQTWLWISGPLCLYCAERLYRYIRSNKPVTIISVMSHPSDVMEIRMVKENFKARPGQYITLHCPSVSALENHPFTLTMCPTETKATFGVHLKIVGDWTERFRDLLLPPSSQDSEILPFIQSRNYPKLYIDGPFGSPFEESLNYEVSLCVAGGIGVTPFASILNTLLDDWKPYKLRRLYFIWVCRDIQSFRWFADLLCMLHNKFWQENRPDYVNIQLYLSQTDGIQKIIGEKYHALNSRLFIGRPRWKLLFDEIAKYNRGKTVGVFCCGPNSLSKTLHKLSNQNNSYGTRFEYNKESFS
Sequence of Torsin-1A (Homo sapiens) (O14656 whole entry, looked up): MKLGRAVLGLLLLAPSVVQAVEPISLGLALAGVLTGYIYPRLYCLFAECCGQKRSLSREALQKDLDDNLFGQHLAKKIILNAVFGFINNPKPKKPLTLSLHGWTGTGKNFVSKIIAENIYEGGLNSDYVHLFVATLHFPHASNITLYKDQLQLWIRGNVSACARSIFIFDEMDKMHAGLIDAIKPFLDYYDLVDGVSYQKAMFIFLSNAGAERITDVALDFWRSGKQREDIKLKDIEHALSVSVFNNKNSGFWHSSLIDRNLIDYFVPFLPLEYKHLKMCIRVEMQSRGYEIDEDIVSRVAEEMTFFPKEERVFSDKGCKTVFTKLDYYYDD
Sequence of Streptavidin (Streptomyces avidinii) (P22629 whole entry, looked up): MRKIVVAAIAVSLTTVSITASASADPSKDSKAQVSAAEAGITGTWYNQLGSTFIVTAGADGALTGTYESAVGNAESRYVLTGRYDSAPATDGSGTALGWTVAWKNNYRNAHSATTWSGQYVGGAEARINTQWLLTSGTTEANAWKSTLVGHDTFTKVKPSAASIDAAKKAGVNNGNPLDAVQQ

With `[N-]=[N+]=Nc1ccccc1[C@@H]1OC(c2ccc(OCCCO)cc2)=N[C@]1(Cc1ccccc1)C(N)=O`, the composite z-score in [1] is -0.0757; in experiment [6] it was 0.533; in experiment [7], 0.451; in experiment [8], 0.245; in experiment [9] it was 0.305; in [10], -0.0762. In experiment [12], the composite z-score came to 0.0576. The z-score was -2 (inactive) in experiment [2]; -0.0461 (inactive) in experiment [3]; 0.195 (inactive) in experiment [4]; -1.49 (inactive) in [5]; 1.7 (inactive) in experiment [11]; 30.7 (active) in [13]. Also, the z-score is 31.3 (active) in experiment [14]; 2.22 (inactive) in experiment [15]; 3.17 (inactive) in experiment [16]; -0.414 in experiment [17]; 0.865 (inactive) in experiment [18]; 0.46 (inactive) in experiment [19]. The z-score in experiment [20] was -1.48.
In the case of `[N-]=[N+]=NCc1ccccc1[C@H]1OC(c2ccc(OCCCO)cc2)=N[C@@]1(Cc1ccccc1)C(=O)N1CCOCC1`, the composite z-score was 0.896 in experiment [1]; 1.08 in experiment [6]; 0.355 in experiment [7]; 1.47 in [8]; 1.17 in experiment [9]; -0.346 in experiment [10]. In [12], this molecule showed a composite z-score of 0.321. Also, the z-score is -3.73 (inactive) in experiment [2]; -0.78 (inactive) in experiment [3]; 2.02 (inactive) in experiment [4]; -0.227 (inactive) in [5]; -0.686 (inactive) in experiment [11]; 28.8 (active) in [13]. For the same molecule, the z-score in [14] is 25.7 (active); in [15] it was 2.96 (inactive); in [16], 2.24 (inactive); in experiment [17] it was 0.692; in experiment [18] it was -0.0281 (inactive); in experiment [19] it was 0.154 (inactive). Further, the z-score in [20] was -0.526.
Take `CC1CC/C=C\[C@H]2OC34C=CCN(CCN5CCOCC5)C(=O)[C@H]3N(CCCCCCO)C(=O)[C@@H]4C2C(=O)O1` (stereo not given in full): the composite z-score is -0.603 in [1]; -0.66 in [6]; -0.104 in [7]; -1.52 in experiment [8]; -0.948 in experiment [9]; 0.527 in [10]. The same molecule showed a composite z-score in experiment [12] of -0.187. For the same molecule, the z-score in experiment [2] was 0.524 (inactive); in experiment [3] it was 0.0591 (inactive); in experiment [4], 0.605 (inactive); in [5], 0.241 (inactive); in experiment [11], -0.044 (inactive); in experiment [13], 0.592 (inactive). The z-score in experiment [14] is 0.267 (inactive); in experiment [15] it was 0.215 (inactive); in [16], 0.182 (inactive); in experiment [17] it was -0.375; in experiment [18], 0.726 (inactive); in experiment [19], -0.0532 (inactive). The z-score in experiment [20] was 1.96.
On to `COc1ccc(NN2C(C(O)c3ccc(OC)cc3)C=CC3C(=O)N(C4CCCCC4)C(=O)C32)cc1` (stereo not given), for which the composite z-score in experiment [1] was 0.219; in experiment [6], 0.964; in [7] it was -0.0313; in experiment [8], 0.118; in experiment [9], 0.202; in [10], 0.0867. Also, the composite z-score in experiment [12] is 0.0768. Moreover, the z-score in experiment [2] was -0.914 (inactive); in [3], -0.257 (inactive); in [4], -0.163 (inactive); in [5] it was -0.211 (inactive); in experiment [11], -0.625 (inactive); in [13], 9.1 (active). For the same molecule, the z-score was 1.69 (inactive) in experiment [14]; 0.722 (inactive) in experiment [15]; 0.63 (inactive) in [16]; -0.613 in experiment [17]; -1.34 (inactive) in [18]; -1.1 (inactive) in experiment [19]. Further, in experiment [20], the z-score was -2.54.
As to `CC(C)CNC(=O)[C@@H]1c2ccccc2C(=O)N(C(C)C)[C@H]1c1ccc(CO)cc1`, the composite z-score in [1] was 0.0274; in experiment [6] it was -1.16; in [7] it was -0.0986; in experiment [8] it was 1.13; in [9] it was 0.0411; in [10], 0.35. The composite z-score in [12] was -0.0559. In addition, the z-score in experiment [2] is -1.93 (inactive); in experiment [3], -0.753 (inactive); in experiment [4], -0.179 (inactive); in experiment [5], -0.739 (inactive); in experiment [11], 0.941 (inactive); in experiment [13], 0.747 (inactive). The z-score is -0.483 (inactive) in experiment [14]; -0.758 (inactive) in experiment [15]; -0.779 (inactive) in experiment [16]; 1.85 in [17]; -0.215 (inactive) in experiment [18]; 0.443 (inactive) in [19]. For the same molecule, the z-score in experiment [20] is 0.887.
